EP2 antag: human EP2 receptor antagonists, primary screen, TR-FRET cAMP, C6 glioma cells | C6 glioma cells expressing human EP2; cells stimulated with saturating PGE2 | Prostaglandin E2 receptor EP2 subtype (Homo sapiens), P43116 | 0.52% of 260,000 active | inhibition, % at 25 µM;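 active = percent inhibition above 40 after rounding to a whole number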;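 also: rat C6 glioma host cells with rolipram phosphodiesterase inhibitor present; the protocol text gives 20 µM as final concentration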
EP2 modulator: EP2 receptor modulators, cAMP readout, primary screen, cell-based, HTRF cAMP, PGE2 stimulation; Prostaglandin E2 receptor EP2 subtype (Homo sapiens), P43116; 0.83% of 260,000 active; induction, % at 25 µM; AID 940, 2007; EP2-expressing cells, cAMP HTRF FRET, PGE2 co-stimulation;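 active = compounds whose cAMP rise, as percent of the full-agonist control response, exceeds 60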;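 also: rat C6 glioma line stably carrying human EP2 under a CMV promoter; the protocol text gives 20 µM as final concentration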
Hck-Nef inh: inhibitors of Nef-activated human Hck kinase, primary screen, biochemical, Z-Lyte FRET, 384-well, Hck-YEEI; 0.68% of 220,000 active; Recombinant Hck-YEEI plus Nef, Z-Lyte FRET kinase assay; inhibition, % at 20 µM;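 active = Hck-Nef kinase inhibition above about 50%, limit read from the data; inactive = inhibition below that limit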
Arbovirus anti: antivirals against arbovirus infection, primary screen, cell-based, full library, 10K replicate subset; 0.37% of 200,000 active; inhibition, % at 10 µM; arbovirus infection cell-based antiviral screen; in the data active = inhibition above about 30%
p97 inhibitor: inhibitors of human p97 ATPase, primary screen, biochemical; recombinant p97 ATPase, Kinase-Glo ATP luminescence, 3 h; inhibition, % at 8 µM; 0.42% of 220,000 active; AID 1481, 2009; in the data active = inhibition above about 15%
Target sequence (P55072 whole entry, looked up): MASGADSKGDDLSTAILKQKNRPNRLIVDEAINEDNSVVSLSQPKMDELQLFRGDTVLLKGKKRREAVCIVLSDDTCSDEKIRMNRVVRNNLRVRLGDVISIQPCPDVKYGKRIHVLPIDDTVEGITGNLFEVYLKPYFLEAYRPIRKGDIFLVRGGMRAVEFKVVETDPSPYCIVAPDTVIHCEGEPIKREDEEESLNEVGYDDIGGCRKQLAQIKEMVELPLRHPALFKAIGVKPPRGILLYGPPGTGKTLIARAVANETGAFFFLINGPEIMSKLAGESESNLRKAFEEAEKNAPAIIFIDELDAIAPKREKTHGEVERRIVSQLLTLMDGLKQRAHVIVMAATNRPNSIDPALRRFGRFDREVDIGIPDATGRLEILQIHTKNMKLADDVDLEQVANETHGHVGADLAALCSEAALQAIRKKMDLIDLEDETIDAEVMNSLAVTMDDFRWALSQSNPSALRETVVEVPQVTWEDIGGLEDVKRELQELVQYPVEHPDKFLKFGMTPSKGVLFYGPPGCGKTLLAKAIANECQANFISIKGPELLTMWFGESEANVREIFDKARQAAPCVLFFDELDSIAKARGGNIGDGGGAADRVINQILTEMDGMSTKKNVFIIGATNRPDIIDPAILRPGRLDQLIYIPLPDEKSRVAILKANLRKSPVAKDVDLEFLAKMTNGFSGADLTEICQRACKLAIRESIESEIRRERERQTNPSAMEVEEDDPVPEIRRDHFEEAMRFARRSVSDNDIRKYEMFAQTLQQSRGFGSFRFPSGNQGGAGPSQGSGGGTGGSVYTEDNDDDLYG
p97 confirm: p97 ATPase inhibitors, retest, confirmation, biochemical; inhibition, % at 8 µM; recombinant p97 ATPase, Kinase-Glo ATP luminescence; AID 1517, 2009; shares compounds with p97 inhibitor; 44% of 760 active;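 active = percent inhibition of p97 ATPase above a set limit, the primary screen's mean plus 3 SD, cut at about 15% in these data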
Large screens that a line does not name were inactive (follow-up assays come after a bar, where shown); ! = not active in a repeat. Most compounds without a hit are left out; they make up all but 2.4% or so of the library.

CCc1ccc(-n2cccc2/C=C2/C(=N)N3C(=NC2=O)SN=C3S(C)(=O)=O)cc1	none
NS(=O)(=O)c1ccc(N/N=C/c2ccc(O)c(O)c2O)c([N+](=O)[O-])c1	Hck-Nef inh 51, p97 inhibitor 48 (no result: Arbovirus anti) | p97 confirm 50
O=C(NC1CCCC1)c1sc(=S)n2c1[nH]c(=O)c1ccccc12	none
Cc1cccc(C)c1NC(=O)COC(=O)c1cccnc1	p97 inhibitor 17 | p97 confirm inactive
O=C(OCC(=O)c1c[nH]c2ccccc12)c1ccc([N+](=O)[O-])s1	p97 inhibitor 31 | p97 confirm 40
O=C(CCl)NNC(=O)c1c(O)c2ccccc2[nH]c1=O	p97 inhibitor 21 (no result: Arbovirus anti) | p97 confirm 32
S=C(Nc1ccc2nsnc2c1)N1CCCC1	p97 inhibitor 21 | p97 confirm inactive
CC(C)N1C(=O)CC(Nc2cccc3cccc(N)c23)C1=O (stereo unspecified)	p97 inhibitor 18 | p97 confirm inactive
CCCCn1c(NC(=O)c2ccccc2Cl)c(C#N)c2nc3ccccc3nc21	p97 inhibitor 29 | p97 confirm 40
CC(C)c1ccc(NC(=O)C(c2ccccc2)N2CC(=O)Nc3ccccc32)cc1 (stereo unspecified)	p97 inhibitor 15 (no result: EP2 antag) | p97 confirm inactive
CCOC(=O)C1CCCN(Cc2ccccc2F)C1 (stereo unspecified)	none
CC(C)C1=NN(C(=O)CCc2ccccc2O)C(O)(C(F)(F)F)C1 (stereo unspecified)	none (no result: Hck-Nef inh, Arbovirus anti, p97 inhibitor)
Cc1nnsc1Sc1cccc(C(F)(F)F)c1	p97 inhibitor 16 | p97 confirm inactive
Cc1cc(C)n(-c2nc3ccccc3[nH]c2=O)n1	none
CCOc1ccccc1NC(=O)c1cc(C(=O)c2cc(Br)ccc2O)coc1=N	p97 inhibitor 25 | p97 confirm 34
CC[n+]1ccccc1/C=C/c1ccc(N(C)C)cc1	none
COC(=O)Cc1nc(Nc2ccccc2)sc1C	p97 inhibitor 20 (no result: Arbovirus anti) | p97 confirm inactive
CCCC12CN3CC(C)(CN(C1)C3c1ccc([N+](=O)[O-])o1)C2=O (stereo unspecified)	none (no result: Arbovirus anti)
O=C(NCc1ccco1)c1sc(=S)n2c1[nH]c(=O)c1ccccc12	p97 inhibitor 15 | p97 confirm 25
COc1ccccc1NC1=C(Cl)C(=O)N(c2ccccc2)C1=O	p97 inhibitor 17 | p97 confirm 27
Cc1ccc(S(=O)(=O)n2c(N)nc3ccccc32)cc1	none (no result: Hck-Nef inh, Arbovirus anti, p97 inhibitor)
CCn1nnc(-c2ccccc2NC(=O)c2cc(OC)c(OC)c(OC)c2)n1	none
Cc1cc2c(N)cccc2nn1	p97 inhibitor 32 | p97 confirm inactive
CCOc1ccc2[nH]c(=O)c(CN(Cc3ccc(C)cc3)C(=O)NC3CCCCC3)cc2c1	none (no result: Hck-Nef inh, Arbovirus anti, p97 inhibitor)
CCOC(=O)NC(=O)/C(N=Nc1cc(C)cc(C)c1)=C(\C)O	none
COc1ccc(NC2=C(Cl)C(=O)N(c3ccccc3)C2=O)c(OC)c1	p97 inhibitor 25 | p97 confirm inactive
Cc1ccc(Cn2ccc(=O)c(OCc3ccccc3)c2C)cc1	none
c1ccc(-c2cc3ccccc3nc2N2CCCC2)cc1	none
CC(C)C(=O)NCCc1nc(-c2ccccc2Cl)no1	none (no result: EP2 modulator, Hck-Nef inh, Arbovirus anti, p97 inhibitor)
CCc1nc(N2CCCCC2C(=O)O)c2oc3ccccc3c2n1 (stereo unspecified)	none (no result: Arbovirus anti)
CC(C)[C@H](NC(=O)Nc1ccccc1F)C(=O)O	p97 inhibitor 15 | p97 confirm inactive
O=c1cc(CCl)[nH]c2nc3ccccc3n12	p97 inhibitor 38 (no result: Arbovirus anti) | p97 confirm 38
O=C(NNC(=S)NC(=O)c1cccnc1)c1ccc(F)cc1	p97 inhibitor 15 (no result: Arbovirus anti) | p97 confirm inactive
CCN(C(=S)NC(=O)/C=C/c1ccco1)c1ccccc1	none (no result: Hck-Nef inh, Arbovirus anti, p97 inhibitor)
